Experimental findings from PubChem BioAssay are described below.

Experiment [1] is described as follows: stimulators of nuclear beta-catenin in C2C12, primary screen, imaging, WNT3A-conditioned medium, mouse C2C12, NPC library (AID 1117326; in the data active = nuclear beta-catenin stimulation mostly above about 4.2%, no sharp cut-off; inactive = mostly below about 10%). The note with it: stronger effect = higher value.
Experiment [2] can be described thus: stimulators of insulin release from INS-1E, primary screen, cell-based, 5 mM glucose, NPC library (AID 1117329;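 active = compound raises insulin release from rat beta cells at 5 mM glucose, no numeric limit stated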). The note with it: rat INS-1E insulin secretion, at 10 µM, stronger effect = higher value.
The nature of experiment [3]: growth inhibition of GSK3B-pretreated HCT116 cells – cell-based, CellTiter-Glo, 0.2 to 20 µM (AID 1117336). The note with it: HCT116 viability after GSK3B inhibitor, at 20 µM, stronger effect = higher value. (In ATP-based viability assays light output follows the ATP content of the culture.)
Experiment [4] in a line: inhibition of endothelial tube formation, primary screen, imaging, VEGF stimulated, CD31 staining, tube area, NPC library (AID 1117340;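 active = compound that reduces growth-factor-driven endothelial tube area in a mixed cell culture, no cutoff stated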). The note with it: VEGF-stimulated ADSC/ECFC co-culture, at 10 µM, stronger effect = higher value.
A short description of experiment [5]: glucagon-like peptide 1 release enhancers, primary assay, NCI-H716 cell line, NPC library (AID 1117341;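 active = compound raises GLP1 secretion from the human gut endocrine cells, with no numeric limit stated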). The note with it: NCI-H716 cells, at 10 µM, stronger effect = higher value.
A short description of experiment [6]: HCT116 colon cancer cell growth inhibition, primary screen, CellTiter-Glo luminescence, NPC library (AID 1117342;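 active = compounds that lower survival of HCT116 colon cancer cells in the luminescence readout, no numeric limit stated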). The note with it: at 20 µM (top of the series).
Experiment [7] in a line: CellTiter-Glo luminescent readout of SW480 viability loss, NPC library primary (AID 1117343;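 active = compounds that lower viability of the colon cancer cells in the luminescence readout, with no numeric limit stated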). The note with it: CellTiter-Glo luminescence; at 20 µM (top of the series).
Experiment [8] can be described thus: decreased DLD-1 cellular survival, CellTiter-Glo luminescent readout, NPC compound collection, primary HTS (AID 1117346;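 active = compounds that lower survival of DLD-1 colon cancer cells in the luminescence readout, no cutoff given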). The note with it: DLD-1 viability, CellTiter-Glo luminescence; at 20 µM (top of the series).
The nature of experiment [9]: survival rescue of mitochondrial mutant cells in low glucose, primary screen, MELAS cybrids, Rieske KO mouse fibroblasts, CellTiter-Glo (AID 1508586;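 active = mean z-score across replicates of 1.96 or higher in either the MELAS or the Rieske mutant cell line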;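 also: z relative to plate mean and SD of compound and empty wells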).
Experiment [10] in a line: liver-stage malaria parasite growth inhibition, primary screen, cell-based, HepG2, luciferase luminescence, HepG2 viability (AID 624349; in the data active = parasite load remaining mostly below about 12%, no sharp cut-off; inactive = mostly above about 10%;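 also: 100% = mean of DMSO negative control wells on the same plate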). The note with it: P. berghei liver stage in HepG2, luciferase luminescence, concentration not given here; parasite load remaining: stronger effect = lower value; viability: measured here: HepG2 viability without parasites.
Experiment [11] can be described thus: sensitizers of A549 cells to miR-34 induction, primary screen, imaging, A549 dox-inducible miR-34, nuclei and caspase counts (AID 1347080;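 active = compounds whose cell count with miR-34 switched on is under 0.7 times the count with it off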). The note with it: A549 miR-34 inducible, Hoechst nuclei count, 48 h.
A short description of experiment [12]: viability rescue of complex I mutant cybrids, primary screen, cell-based, galactose medium, ATP luminescence (AID 1645843;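 active = z-score of at least 1.8 in each of two replicates, scored against plate mean and spread of sample wells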;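 also: positive z means more ATP and so rescue of galactose-driven cybrid death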). The note with it: complex I mutant cybrid cells, 72 h, stronger effect = higher value.
Experiment [13] is described as follows: hESC survival regulators, cell-based (AID 493140; call rule not given here;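 also: cells exposed to compounds for four days before counting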). The note with it: human embryonic stem cell survival screen; stronger effect = higher value.
Where [14] appears, read: MELAS cybrid survival, CellTiter-Glo 48 h, stronger effect = higher value.
Where [15] appears, read: Rieske KO mouse fibroblast survival, CellTiter-Glo 72 h.
[16] abbreviates: measured here: relative caspase fold change +Dox/-Dox.
Where [17] appears, read: measured here: total cells with miR-34 induction, stronger effect = lower value.
The mark [18] stands for this setting: measured here: total cells without miR-34 induction.
The mark [19] stands for this setting: stronger effect = lower value, cell number ratio, induced over uninduced.

Where “and” joins values, the source holds several entries; their conditions need not be identical. Equal entries are not always repeated. Calls of active or inactive are those of the source.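 The calls were made as follows, unless noted: active = compounds lowering colon cancer cell viability after pretreatment blocking the GSK3B kinase; inactive = the rest.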

With `C=C1CC[C@@]2(O)[C@H]3Cc4ccc(O)c5c4[C@@]2(CCN3CC2CC2)[C@H]1O5`, the nuclear beta-catenin stimulation in experiment [1] (at 10 µM) is 0.5% (inactive); in experiment [1] (stimulation, at 2 µM), 2.1%. For the same compound, in experiment [2], the insulin secretion stimulation is 1.2% (inactive). In addition, the viability decrease in experiment [3] was -11.9% (inactive). Further, in experiment [4], the tube area decrease is 5.1% (inactive). Further, the GLP1 secretion stimulation in experiment [5] was 2.6% (inactive). Moreover, the inhibition of viability in experiment [6] was 20.1% (inactive). Also, the viability decrease (inhibition) in experiment [7] was 7.8% (inactive); in experiment [8], 6.2% (inactive). The z-score in experiment [9] (setting [14]) was 0.147 (inactive); in experiment [9] (setting [15]), -0.2.

As usually defined, the viability is a read-out of living cells in per cent, often relative to untreated cells. Take `C#C[C@]1(O)CC[C@H]2[C@@H]3CCC4=CC(=O)CCC4=C3C=C[C@@]21CC`: in experiment [10], the parasite load remaining was 55.7% (inactive). Moreover, the viability in experiment [10] turned out to be 102%. For the same compound, the nuclear beta-catenin stimulation in experiment [1] (at 10 µM) is -0.6% (inactive); in [1] (stimulation, at 2 µM), 0.3%. Also, the insulin secretion stimulation in experiment [2] is 0.7% (inactive). Also, in experiment [3], the viability decrease is 14.5% (inactive). Moreover, the tube area decrease in experiment [4] was 41.9% (active). Besides, the GLP1 secretion stimulation in experiment [5] was 2.8% (inactive). Moreover, the inhibition of viability in experiment [6] was 26.1% (inactive). The viability decrease (inhibition) in [7] is 16% (inactive); in [8], -9.5% (inactive). Besides, the figures for the fold change in experiment [11] (stronger effect = lower value) and in experiment [11] (setting [16]) were 0.886 (inactive) and 1.01, respectively. Besides, the figures for the cell count in experiment [11] (setting [17]) and in experiment [11] (setting [18]) were 9780 and 11000, respectively. The z-score is 0.0912 (inactive) and 0.694 (inactive) in experiment [9] (setting [14]); 0.385 and 1.43 in experiment [9] (setting [15]); 0.24 (inactive) in experiment [12].

With `COC(=O)[C@@H](N)CCCN/C(N)=N/[N+](=O)[O-]`, the nuclear beta-catenin stimulation was -0.9% (inactive) in [1] (at 10 µM) and -2.6% in experiment [1] (stimulation, at 2 µM). In addition, the insulin secretion stimulation in experiment [2] was 0.95% (inactive). Besides, the viability decrease in [3] was 23.3% (inactive). Moreover, in [4], the tube area decrease was -8.8% (inactive). For the same compound, the GLP1 secretion stimulation in [5] is 0.9% (inactive). Besides, the inhibition of viability in experiment [6] is 1.7% (inactive). Besides, the values for the viability decrease (inhibition) in [7] and in [8] were -10.3% (inactive) and -0.3% (inactive), respectively. Also, the fold change was 0.947 (inactive) in [11] (setting [19]) and 0.639 in experiment [11] (setting [16]). For the same compound, the cell count in experiment [11] (setting [17]) is 5570; in experiment [11] (setting [18]) it was 5890.

On to `O=C(CCCN1CCC(n2c(=O)[nH]c3ccccc32)CC1)c1ccc(F)cc1`, for which the survival in experiment [13] is 11.5 (inactive). Also, the parasite load remaining in experiment [10] is -5.69% (inactive) and 52.9% (inactive). Also, the viability in experiment [10] is 105% and 74.8%. The nuclear beta-catenin stimulation was 4.7% (inactive) in [1] (at 10 µM) and 3% in [1] (stimulation, at 2 µM). Besides, the insulin secretion stimulation in [2] was 0.7% (inactive). Besides, the viability decrease in experiment [3] was -40.8% (inactive). Also, in [4], the tube area decrease was 8% (inactive). Also, the GLP1 secretion stimulation in [5] was 2.9% (inactive). In addition, the inhibition of viability in experiment [6] is 19.9% (inactive). The viability decrease (inhibition) is 29.4% (inactive) in experiment [7] and 2.6% (inactive) in experiment [8]. The fold change was 0.825 (inactive) in experiment [11] (stronger effect = lower value) and 1.64 in [11] (setting [16]). In addition, the cell count in experiment [11] (setting [17]) amounted to 7580; in [11] (setting [18]), 9190. The z-score in experiment [9] (setting [14]) is 0.0917 (inactive); in experiment [9] (setting [15]) it was -0.147.

On to `CCCCCCCCCCCC[N+](C)(C)CCOc1ccccc1`, for which the nuclear beta-catenin stimulation was 20.4% (inactive) in experiment [1] (at 10 µM) and 0.6% in [1] (stimulation, at 2 µM). For the same compound, in experiment [2], the insulin secretion stimulation is 5.9% (inactive). For the same compound, in experiment [3], the viability decrease is 110% (active). Also, the tube area decrease in experiment [4] was 111% (active). Besides, in experiment [5], the GLP1 secretion stimulation was 67% (active). Besides, in experiment [6], the inhibition of viability was 112% (active). For the same compound, the values for the viability decrease (inhibition) in experiment [7] and in experiment [8] were 134% (active) and 101% (active), respectively. Moreover, the fold change is 0.988 (inactive) in [11] (setting [19]) and 0.958 in experiment [11] (setting [16]). In addition, the cell count was 6790 in experiment [11] (setting [17]) and 6870 in experiment [11] (setting [18]). The z-score was -0.488 (inactive) in experiment [9] (setting [14]) and -0.197 in [9] (setting [15]).
